The values that follow come from PubChem BioAssay (Tox21).

Structures are written as SMILES. Records with an inconclusive call do not appear. Active and inactive are the calls of the source. Unless noted, the call rests on the fitted dose curve; in most records, active means well fitted curve in the direction sought with a large enough effect in the repeat runs; inconclusive means weak or mixed curves; inactive means no such curve, though single readings can be large; an effect the other way counts as inactive or inconclusive.

Test [1] addresses Retinoic acid receptor RXR-alpha (Homo sapiens) (UniProt P19793). Nature of the test: qHTS assay to identify small molecule agonists of the RXR signaling pathway (AID 1159527; calls by dose curve; further: nearly all actives have a fitted effect of over 35% in size). The method, boiled down: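 Using 9-cis retinoic acid as the reference agonist, chemicals were tested in HEK 293T cells […] for 16 hr; substrate loading lasted 2 hr at room temperature.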
Background: In qHTS, concentration-response curves come from the screen itself.

A short description of test [2]: qHTS assay to identify small molecule agonists of the RXR signaling pathway - cell viability counter screen (AID 1159529). Further: series mostly up to about 77 µM; nearly all actives have a fitted effect of over 50% in size. The essentials:
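Compounds dissolved in DMSO were pinned onto HEK 293T cells carrying a beta-lactamase reporter under RXR-alpha control and incubated 16 hr. Cytotoxicity was then quantified by CellTiter-Glo luminescence.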

The nature of test [3]: qHTS assay to identify small molecule antagonists of the retinoid acid receptor (RAR) signaling pathway - cell viability counter screen (AID 1159551). Further: nearly all actives have a fitted effect of over 35% in size. The method, boiled down: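 C3RL4 RARE-luciferase cells, 1,000/well, incubated overnight, then dosed with compound plus 1 uM retinol (final). After 6 hr at 37 C, viability read by CellTiter-Glo ATP luminescence following 30 min at room temperature.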

Test [4] is described as follows: qHTS assay to identify small molecule antagonists of the retinoic acid receptor (RAR) signaling pathway (AID 1159552; further: nearly all actives have a fitted effect of over 50% in size). The essentials: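 Test chemicals and DMSO controls were pin-transferred onto C3RL4 cells a day after seeding; retinol (1 uM final) followed at once. Luminescent reporter output was quantified after 6 hr of co-incubation and 30 min with detection reagent.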

The nature of test [5]: qHTS assay to identify small molecule antagonists of the estrogen related receptor (ERR) signaling pathway from Tox21 library - cell viability counter screen (AID 1224834). Further: nearly all actives have a fitted effect of over 30% in size. Further: potency means the concentration at half of the fitted maximal effect. The method, boiled down: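 ERR reporter cells, 2,000 per well, rested 6 h, then exposed to compound in DMSO for 17.5 hours at 37 C. Viability read as fluorescence after 30 min with CellTiter-Fluor.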
Test [6] is described as follows: qHTS assay to identify small molecule agonists of the constitutive androstane receptor (CAR) signaling pathway - cell viability counter screen (AID 1224836). Further: series mostly up to about 92 µM; nearly all actives have a fitted effect of over 45% in size. The method, boiled down: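 23 h treatment, 37 C, 5% CO2. Cell line: HepG2 stably expressing hCAR with a CYP2B6-2.2kb construct. Co-treatment: PK11195, 0.75 uM final. Read-out: CellTiter-Fluor fluorescence intensity.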

Test [7] in a line: qHTS assay to identify small molecule antagonists of the constitutive androstane receptor (CAR) signaling pathway - cell viability counter screen (AID 1224837). Further: series mostly up to about 92 µM; nearly all actives have a fitted effect of over 45% in size. The essentials: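 HepG2 cells stably carrying hCAR and CYP2B6-2.2kb reporter, stimulated with 50 nM CITCO and compounds at 15 concentrations for 23 h at 37 C. Viability measured by CellTiter-Fluor fluorescence.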
In test [8] the target is Nuclear receptor subfamily 1 group I member 3 (Homo sapiens) (UniProt Q14994). Nature of the test: qHTS assay to identify small molecule antagonists of the constitutive androstane receptor (CAR) signaling pathway (AID 1224838). Further: nearly all actives have a fitted effect of over 40% in size. The method, boiled down:
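HepG2 cells stably carrying hCAR and a CYP2B6-2.2kb luciferase reporter, seeded 4 hrs before compound (15 concentrations). Stimulated with 50 nM CITCO for 24 hr at 37 C. ONE-Glo luminescence read after 30 min at room temperature.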

Test [9] is described as follows: qHTS assay to identify small molecule antagonists of the estrogen related receptor signaling pathway with the pleiotropic PPARgamma coactivator (PGC) from Tox21 10K library - cell viability counter screen (AID 1224840; active means well fitted cell-killing curve with a large enough effect in the repeat runs, not every such curve was filed as active; further: nearly all actives have a fitted effect of over 40% in size). The method, boiled down: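 PGC/ERR cells (2,000/well) plated 6 h, then compound-treated for 17.5 h at 37 C. Viability measured by CellTiter-Fluor fluorescence after 30 min at 37 C, multiplexed with the pathway assay.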

The nature of test [10]: qHTS assay to identify small molecule antagonists of the estrogen related receptor signaling pathway with the pleiotropic PPARgamma coactivator (PGC) from Tox21 10K library (AID 1224841; call rule not given here; further: series mostly up to about 92 µM; actives are mostly falling curves and most rising ones were filed inactive; nearly all actives have a fitted effect of over 50% in size). The method, boiled down:
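PGC/ERR cell line, 2,000 cells/well, pre-incubated 6 hours at 37 C, then exposed to compounds for 18 hours at 37 C; luciferase read with One-Glo luminescence after 30 min at room temperature.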

Test [11] is described as follows: qHTS assay to identify small molecule agonists of the estrogen related receptor signaling pathway with the pleiotropic PPARgamma coactivator (PGC) from Tox21 10K library (AID 1224842). Further: nearly all actives have a fitted effect of over 15% in size. Further: potency means the concentration at half of the fitted maximal effect. The method, boiled down:
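PGC/ERR reporter cells (NTP line) were seeded 2,000 per well, rested 6 h at 37 C/5% CO2, then pin-dosed with compounds in DMSO for 18 h at 37 C; luciferase read by One-Glo luminescence after 30 min at room temperature.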

Test [12] deals with Luciferin 4-monooxygenase (Photinus pyralis) (UniProt P08659). The test is described as follows: qHTS assay to identify small molecule inhibitors of firefly luciferase (AID 1224835). Further: series mostly up to about 120 µM; nearly all actives have a fitted effect of over 25% in size. The essentials:
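Quantitative HTS format; KM concentrations of both substrates. Purified P. pyralis FLuc activity quantified from luminescence images.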

Test [13] in a line: qHTS assay to identify small molecule antagonists of the estrogen related receptor (ERR) signaling pathway - cell viability counter screen (AID 1224818). Further: series mostly up to about 46 µM. The method, boiled down:
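ERR cells, 2,000 per well, compound added after 6 h and incubated 17.5 h at 37 C. Viability read by CellTiter-Fluor fluorescence after a further 30 min at 37 C.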

Test [14] is described as follows: qHTS assay to identify small molecule antagonists of the estrogen related receptor signaling pathway with the pleiotropic PPARgamma coactivator (PGC) cell viability counter screen (AID 1224822; further: series mostly up to about 46 µM). The method, boiled down: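 PGC/ERR cells rested 6 h, then compound-treated 17.5 h at 37 C. CellTiter-Fluor added for 30 min at 37 C, viability measured by fluorescence intensity.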

Test [15] has as its target Nuclear receptor subfamily 1 group I member 3 (Homo sapiens) (UniProt Q14994). Nature of the test: qHTS assay to identify small molecule agonists of the constitutive androstane receptor (CAR) signaling pathway (AID 1224839). Further: series mostly up to about 92 µM; nearly all actives have a fitted effect of over 15% in size. The method, boiled down:
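Compounds tested at 15 concentrations on HepG2 cells stably harbouring hCAR and CYP2B6-2.2kb reporter constructs, co-treated with PK11195 (0.75 uM final), 24 h at 37 C; luminescent reporter signal quantified.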

Test [16] in a line: qHTS assay to identify small molecule agonists of the retinoic acid receptor (RAR) signaling pathway (AID 1159553). The method, boiled down: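 C3RL4 RARE-luciferase cells were seeded at 1,000/well and grown overnight at 37 C, then exposed to compounds for 6 hr at 37 C, 5% CO2. Luciferase reagent was added and luminescence was read after 30 min at room temperature.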

Chain of Retinoic acid receptor RXR-alpha (Homo sapiens) (P19793 whole entry, looked up): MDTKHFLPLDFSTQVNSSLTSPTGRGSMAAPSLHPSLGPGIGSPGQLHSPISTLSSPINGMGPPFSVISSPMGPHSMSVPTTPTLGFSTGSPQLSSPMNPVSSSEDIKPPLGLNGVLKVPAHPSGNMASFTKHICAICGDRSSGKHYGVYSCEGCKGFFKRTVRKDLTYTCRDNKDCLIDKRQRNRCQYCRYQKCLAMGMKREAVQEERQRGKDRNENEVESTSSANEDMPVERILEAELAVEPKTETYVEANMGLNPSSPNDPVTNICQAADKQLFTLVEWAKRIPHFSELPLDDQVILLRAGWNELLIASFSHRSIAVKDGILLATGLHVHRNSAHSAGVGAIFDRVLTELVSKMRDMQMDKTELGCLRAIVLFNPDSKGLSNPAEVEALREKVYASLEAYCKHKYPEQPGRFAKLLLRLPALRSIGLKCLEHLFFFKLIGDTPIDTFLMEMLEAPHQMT
Chain of Luciferin 4-monooxygenase (Photinus pyralis) (P08659 whole entry, looked up): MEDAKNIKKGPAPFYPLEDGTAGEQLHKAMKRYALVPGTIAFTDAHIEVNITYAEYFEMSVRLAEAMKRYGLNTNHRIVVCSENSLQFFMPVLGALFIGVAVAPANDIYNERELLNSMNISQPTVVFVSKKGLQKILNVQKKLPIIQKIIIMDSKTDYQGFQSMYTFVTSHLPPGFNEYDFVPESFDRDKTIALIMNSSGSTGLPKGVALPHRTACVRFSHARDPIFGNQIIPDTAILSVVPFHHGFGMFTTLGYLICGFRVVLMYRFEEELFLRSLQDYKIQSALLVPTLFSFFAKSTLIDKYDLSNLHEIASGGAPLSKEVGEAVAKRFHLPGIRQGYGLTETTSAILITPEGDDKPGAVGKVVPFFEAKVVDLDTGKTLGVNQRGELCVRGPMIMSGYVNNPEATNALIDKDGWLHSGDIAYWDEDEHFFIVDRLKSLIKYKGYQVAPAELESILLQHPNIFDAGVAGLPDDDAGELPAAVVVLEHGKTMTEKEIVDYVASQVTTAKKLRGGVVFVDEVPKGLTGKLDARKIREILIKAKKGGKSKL
Chain of Nuclear receptor subfamily 1 group I member 3 (Homo sapiens) (Q14994 whole entry, looked up): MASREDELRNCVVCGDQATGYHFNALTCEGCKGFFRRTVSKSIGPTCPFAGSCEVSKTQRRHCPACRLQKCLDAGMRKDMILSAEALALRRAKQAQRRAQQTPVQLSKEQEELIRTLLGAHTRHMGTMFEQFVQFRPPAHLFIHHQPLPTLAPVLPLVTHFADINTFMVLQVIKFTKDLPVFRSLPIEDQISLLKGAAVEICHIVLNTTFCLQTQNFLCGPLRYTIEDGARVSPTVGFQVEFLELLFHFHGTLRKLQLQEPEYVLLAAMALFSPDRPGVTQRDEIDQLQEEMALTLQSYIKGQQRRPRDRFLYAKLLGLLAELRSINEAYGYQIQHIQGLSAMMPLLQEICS

For the compound `O=C(c1ccccc1)c1ccc(O)cc1`, the Potency result in test [1], in test [2], in [3], in test [4], in test [6] and in [7] was “inactive” throughout. Besides, the Potency result in test [8], in [9], in test [10] and in test [11] was “inactive” throughout. The Potency in [5] is 69.4 µM (active).
Turning to `O=CNNC=O`, the Potency result in test [1], in test [2], in [3], in test [5], in [12] and in test [6] was “inactive” in each case. For the same compound, the Potency entry in test [7] and in test [9] was “inactive” each time.
Turning to `Cc1oc(=O)oc1COC(=O)[C@@H]1N2C(=O)[C@@H](NC(=O)[C@H](N)c3ccccc3)[C@H]2SC1(C)C`, the Potency result in test [1], in test [2], in [3], in test [5], in [12] and in test [6] was “inactive” throughout. Besides, the Potency result in [7], in test [10] and in test [11] was “inactive” throughout.
As to `C[C@H](CS)C(=O)N1CCC[C@H]1C(=O)O`, the Potency result in test [1], in test [2], in test [3], in test [6], in test [7] and in test [8] was “inactive” throughout. Further, the Potency result in test [15] and in [9] was “inactive” throughout. The outcome in test [13] and in [14] was inactive.
As for `CC(C)Cc1ccc(CC(=O)O)cc1`, the Potency result in test [1], in test [2], in test [3], in [4], in test [5] and in test [12] was “inactive” throughout. Besides, the Potency entry in test [6], in [7], in test [8], in test [15], in test [9] and in test [10] was “inactive” throughout. In addition, the Potency entry in [11] is “inactive”.
Consider `COc1ccc(C(=O)NCc2ccc(OCCN(C)C)cc2)cc1OC`, for which the Potency result in test [1], in test [2], in [3], in test [5], in test [12] and in [6] was “inactive” each time. The Potency entry in test [7], in test [9] and in test [11] was “inactive” throughout.
On to `O=C(C(=O)c1ccco1)c1ccco1`, for which the Potency result in [1], in [2], in [3], in [5], in test [12] and in test [6] was “inactive” throughout. Also, the Potency entry in [7], in [8], in test [15] and in test [9] was “inactive” throughout.
Take `Cc1ccc2nc(N)[nH]c(=O)c2c1Sc1ccncc1`: the Potency result in test [1], in test [2], in test [3], in [5], in [12] and in [6] was “inactive” throughout. The Potency result in test [7], in [8], in test [9], in test [10] and in [11] was “inactive” in each case.
As for `Nc1c(Cl)cc(Cl)cc1[N+](=O)[O-]`, the Potency result in [1], in [2], in test [3], in test [16], in [5] and in test [12] was “inactive” in each case. Besides, the Potency result in test [6], in test [7], in [8], in test [15] and in test [10] was “inactive” throughout. Moreover, the Potency in [11] is 5.45 µM (active).
`CCN(CC)C(=O)N1CCN(C)CC1`: the Potency entry in [1], in [2], in [3], in [4], in test [16] and in test [12] was “inactive” each time. For the same compound, the Potency result in test [7], in [9] and in test [11] was “inactive” in each case.
